High-throughput results: PubChem, National Center for Advancing Translational Sciences (NCATS)
HCV inh – blocks hepatitis C virus. Huh7.5.1 HCVcc-Cre infection, luciferase reporter, 44 h. AID 651820. 340,000 compounds, 3.4% hits. Potency, µM (series often up to 41.8 µM), most hits filed as inhibitors; active means well fitted inhibition curve with a large enough effect; inconclusive means small, poorly fitted or top-dose-only effect, or another doubt; inactive means no such curve, though single readings can be large or run the other way
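Reporter virus HCVcc-Cre (~0.5 moi) infects cells exposed to compound; seeding density 1,000 cells/well with 4 h settling beforehand. Luminescence, 15 sec read, taken 44 h post-infection following a 15 min RT substrate incubation.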
HCMV antiviral – human cytomegalovirus inhibition; HFF cells, HCMV-luciferase reporter, 72 h; hits give low values; 410,000 compounds, 4.5% hits; activity change, negative = inhibition, % at 57.5 µM; in the data active means activity change below about -60%; inconclusive means no clear call, values can overlap the other calls; inactive means above about -39%
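Two-dose cell screen: HFF monolayers treated with compounds and infected with luciferase-expressing HCMV at 1 PFU/cell, 72 h at 37C, then lysed for luciferase measurement.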
Lassa entry inh – inhibitors of Lassa virus binding or cell entry | Lassa virus pseudotype entry inhibition, cell reporter | Potency, µM (doses to about 37.9 µM), hits mostly inhibitors | 300,000 compounds, 1.2% hits | AID 540256; calls by dose curve; tested in HEK293 cells; further: nearly all actives have a fitted effect of over 50% in size
Marburg entry inh – Marburg virus entry inhibition. 300,000 compounds, 1.8% hits. Potency, µM (top dose mostly 37.8 µM), actives largely listed as inhibitors. Marburg virus pseudotyped entry inhibition, cell reporter; calls by dose curve; tested in HEK293 cells
FMDV antiviral – foot and mouth disease virus antiviral activity. FMDV antiviral cell-based qHTS. Potency, µM (highest dose often 57.9 µM), hits mostly inhibitors. 410,000 compounds, 1.2% hits; calls by dose curve; tested in HEK293T cells; further: read-out not given here; nearly all actives have a fitted effect of over 45% in size
Numbers stand for hits; [ ] = dose if it differs, or a comment. A selection: hits, their analogues and other compounds. The true share with any hit is near 7.9%.

Screening NS(=O)(=O)c1ccc(CCNCC(=O)N2CCC(Cc3ccccc3)CC2)cc1 returned HCV inh 11µM, HCMV antiviral -61 and FMDV antiviral inactive.
`COc1ccc(C(C#N)c2ccc(Cl)nn2)cc1` (stereo unspecified) gave HCV inh inactive, HCMV antiviral inactive, Lassa entry inh inactive, Marburg entry inh inactive and FMDV antiviral inactive.
For CC1(c2nnnn2Cc2ccccc2)CCC(=O)N1CCc1ccc(O)cc1 (stereo unspecified) the results were HCMV antiviral inactive and FMDV antiviral inactive.
Screening CCOc1cc(/C=C2\C(=O)ON=C2c2ccccc2)ccc1OC returned HCV inh inactive, HCMV antiviral inactive and FMDV antiviral 35µM.
CCOC(=O)Cc1csc(NC(=O)c2ccc(Br)s2)n1 was read as Marburg entry inh inactive.
`COCCn1c(C)cc(C(=O)CSc2nnc(C)s2)c1C` gave HCV inh inactive, HCMV antiviral inconclusive, Lassa entry inh inconclusive, Marburg entry inh inconclusive and FMDV antiviral 7.94µM.
Screening CC(=O)Oc1ccc(Cl)cc1/C=C/c1ccc2ccccc2n1 returned HCV inh 7.94µM, HCMV antiviral inactive, Lassa entry inh inconclusive, Marburg entry inh inconclusive and FMDV antiviral inactive.
Screening Cc1cccc(CSc2nc3c(c(-c4cccs4)c2C#N)CN(C)CC3)c1 returned HCV inh inconclusive, HCMV antiviral inactive, Lassa entry inh inconclusive, Marburg entry inh inconclusive and FMDV antiviral inactive.
`Cc1ccc(CNC(=O)Nc2ccccc2)c(C)c1` gave HCV inh inconclusive, HCMV antiviral inactive, Lassa entry inh inactive, Marburg entry inh inconclusive and FMDV antiviral inactive.
`O=[N+]([O-])c1ccc(/C=C/c2ccc3cccc(O)c3n2)cc1` gave HCV inh inactive, HCMV antiviral inactive and FMDV antiviral inactive.
`CCOc1cc2nc(-c3ccc(OC)c(OC)c3)nc(N3CC(C)OC(C)C3)c2cc1OC` (stereo unspecified) gave Marburg entry inh inactive.
For COCCn1c(C)cc(C(=O)COC(=O)c2cccc(O)c2)c1C the results were HCV inh inactive, HCMV antiviral inactive and FMDV antiviral 11.2µM.
S=C(NCCc1ccccc1)Nc1ccc(Br)cn1 was read as HCV inh inactive, HCMV antiviral -102, Lassa entry inh inactive, Marburg entry inh inactive and FMDV antiviral inactive.
`N#Cc1cccc(-c2cncnc2NCc2ccccc2)c1` gave FMDV antiviral inactive.
For CN(c1ccccc1)S(=O)(=O)c1cccc(NC(=O)CSc2nncs2)c1 the results were HCV inh inconclusive, HCMV antiviral inactive, Lassa entry inh 10µM, Marburg entry inh inconclusive and FMDV antiviral 10µM.
`CC(C)Cc1ccc(C2=CSC3=NCCN23)cc1` gave HCV inh 11.2µM, HCMV antiviral inactive, Lassa entry inh inconclusive, Marburg entry inh inconclusive and FMDV antiviral inactive.
`CC(=O)c1cccc(-c2ccnc3c2CC(C(=O)NCc2ccccc2)O3)c1` (stereo unspecified) gave HCMV antiviral -86.5 and FMDV antiviral inactive.
`COC(=O)N[C@H](CC(C)=O)c1cccc(F)c1` gave Marburg entry inh inactive.
Screening Cc1cc(/C=C2/SC(=S)N(c3cccc(C(F)(F)F)c3)C2=O)c(C)n1-c1cccnc1 returned HCV inh 1.58µM, Lassa entry inh inconclusive, Marburg entry inh inconclusive and FMDV antiviral inconclusive.
`O=C(NCCc1nc2ccccc2[nH]1)c1ccc(Cl)c([N+](=O)[O-])c1` gave HCV inh inactive, HCMV antiviral inactive, Lassa entry inh inactive, Marburg entry inh inactive and FMDV antiviral inactive.
For COc1ccc(S(=O)(=O)Nc2ccc(F)cc2)cc1N(C)S(=O)(=O)c1ccc(Cl)cc1 the results were HCV inh inconclusive, HCMV antiviral -72, Lassa entry inh inconclusive and Marburg entry inh 21µM.
`C[C@H](NC(=O)CNC(=O)[C@@H](NC(=O)[C@H](Cc1ccccc1)NC(=O)CNC(=O)CNC(=O)[C@@H](N)Cc1ccccc1)[C@@H](C)O)C(=O)N[C@@H](CCCN=C(N)N)C(=O)N[C@@H](CCCCN)C(=O)N[C@@H](CO)C(=O)N[C@@H](C)C(=O)N[C@@H](CCCN=C(N)N)C(=O)N[C@H](CN)CCCCN` gave FMDV antiviral inactive[6.7 µM].
COc1ccc2nc(C(c3ccc(C)cc3)n3c(-c4ccccc4Br)nc4ccccc43)[nH]c2c1 (stereo unspecified) was read as HCMV antiviral inactive and FMDV antiviral inactive.
For Cc1cccc2cc(COC(=O)c3cccs3)c(=O)[nH]c12 the results were HCV inh inactive, HCMV antiviral -65.4, Lassa entry inh inactive, Marburg entry inh inactive and FMDV antiviral inactive.
For Cc1nc2ccccc2c(=O)n1/N=C/c1ccc2ccccc2c1O the results were HCV inh inactive, HCMV antiviral -82.4 and FMDV antiviral inconclusive.
Screening COC(=O)C1=C(C)N(Cc2ccccc2)C(=S)NC1CCc1ccccc1 (stereo unspecified) returned Marburg entry inh inactive.
`Cn1c(=O)c2c(nc(N3CCCCCC3)n2Cc2cccc3ccccc23)n(C)c1=O` gave HCV inh inconclusive, HCMV antiviral inconclusive, Lassa entry inh inactive, Marburg entry inh inconclusive and FMDV antiviral 28µM.
Cc1cccc(CS(=O)(=O)Cc2ccc(C(=O)NCc3ccc(Cl)cc3)o2)c1 was read as HCMV antiviral inactive, Lassa entry inh inactive and FMDV antiviral inconclusive.
For CCOC(=O)[C@]12Cc3cc(C)ccc3[C@H]1N(Cc1ccccc1)C(=O)c1cc(F)c(F)cc12 the results were HCMV antiviral -108.7 and FMDV antiviral 11.2µM.
Screening Clc1ccc(-n2ncc3c(NCCN4CCOCC4)ncnc32)cc1 returned HCV inh inconclusive, HCMV antiviral inconclusive, Lassa entry inh inconclusive, Marburg entry inh inactive and FMDV antiviral inconclusive.
For CC1=CC(C)(C)Nc2ccc(Cc3ccc4c(c3)C(C)=CC(C)(C)N4)cc21 the results were HCV inh 10µM, HCMV antiviral inactive and FMDV antiviral inactive.
O=C(Nc1ccc(O)cc1)c1ccc(NC(=O)C2CCCO2)cc1 (stereo unspecified) was read as HCV inh inactive, HCMV antiviral -63.3 and FMDV antiviral inactive.
Screening O=C(CCC(=O)N1CCSc2ccccc21)Nc1ccc(Cl)cc1 returned HCMV antiviral inactive, Lassa entry inh inactive and FMDV antiviral inactive.
For CN(CCc1ccccc1)C(=O)c1ccc(NC(=O)Cc2ccc(NC(=O)C3CCCN(C(=O)C4CCCC4)C3)cc2)cc1 (stereo unspecified) the results were HCV inh inconclusive, HCMV antiviral -68.1 and FMDV antiviral inconclusive.
Cc1ccc2ccc(C(Nc3ccccn3)c3ccccc3)c(O)c2n1 (stereo unspecified) was read as HCV inh inconclusive, HCMV antiviral inactive, Lassa entry inh inconclusive, Marburg entry inh inactive and FMDV antiviral inactive.
For CCOc1cc(C#N)c(NC(=O)c2ccc(OC)c(S(=O)(=O)N3CCN(c4ccccc4)CC3)c2)cc1OCC the results were HCMV antiviral inactive, Lassa entry inh inactive, Marburg entry inh inactive and FMDV antiviral inactive.
`O=C(C1=C(c2ccccc2)C(=O)c2ccccc2C1=O)c1ccccc1` gave HCV inh 10µM, HCMV antiviral -98.7, Lassa entry inh 2.59µM, Marburg entry inh inconclusive and FMDV antiviral 10µM.
`COc1cc(/C=C/C(=O)OCC(=O)NC(=O)NC(C)C)ccc1O` gave HCV inh inactive, HCMV antiviral inactive and FMDV antiviral inactive.
